PABP polyA inh = blocks human PABP binding to poly(A) RNA; AID 2014; hit rate 1% among 290,000; P11940; fluorescence polarization; calls only at 35 µM;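 note: calls also rest on retests at 20 µM and on dose response follow-up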
eIF4H inh = inhibitors of RNA binding by human eIF4H; Q15056; eIF4H fluorescence polarization binding assay; inhibition, % at 35 µM; hit rate 0.94% among 290,000;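 note: calls also rest on retests at 20 µM and on dose response follow-up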
eIF4E 4G PPI = eIF4E/eIF4G interaction inhibition in translation initiation | P63073+Q04637 | TR-FRET eIF4E-eIF4GI(517-606) binding, 2 h | inhibition, % at 21.7 µM | hit rate 0.37% among 220,000 | AID 782;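 active = inhibition above about 30%, limit read from the data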
Target sequence (P63073 whole entry, looked up): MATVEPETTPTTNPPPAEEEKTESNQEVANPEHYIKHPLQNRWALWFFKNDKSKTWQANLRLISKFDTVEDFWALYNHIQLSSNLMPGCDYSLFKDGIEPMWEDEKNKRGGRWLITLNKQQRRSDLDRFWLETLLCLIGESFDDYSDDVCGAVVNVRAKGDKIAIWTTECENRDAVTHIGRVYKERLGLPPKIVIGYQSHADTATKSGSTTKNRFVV
Target sequence (Q04637 whole entry, looked up): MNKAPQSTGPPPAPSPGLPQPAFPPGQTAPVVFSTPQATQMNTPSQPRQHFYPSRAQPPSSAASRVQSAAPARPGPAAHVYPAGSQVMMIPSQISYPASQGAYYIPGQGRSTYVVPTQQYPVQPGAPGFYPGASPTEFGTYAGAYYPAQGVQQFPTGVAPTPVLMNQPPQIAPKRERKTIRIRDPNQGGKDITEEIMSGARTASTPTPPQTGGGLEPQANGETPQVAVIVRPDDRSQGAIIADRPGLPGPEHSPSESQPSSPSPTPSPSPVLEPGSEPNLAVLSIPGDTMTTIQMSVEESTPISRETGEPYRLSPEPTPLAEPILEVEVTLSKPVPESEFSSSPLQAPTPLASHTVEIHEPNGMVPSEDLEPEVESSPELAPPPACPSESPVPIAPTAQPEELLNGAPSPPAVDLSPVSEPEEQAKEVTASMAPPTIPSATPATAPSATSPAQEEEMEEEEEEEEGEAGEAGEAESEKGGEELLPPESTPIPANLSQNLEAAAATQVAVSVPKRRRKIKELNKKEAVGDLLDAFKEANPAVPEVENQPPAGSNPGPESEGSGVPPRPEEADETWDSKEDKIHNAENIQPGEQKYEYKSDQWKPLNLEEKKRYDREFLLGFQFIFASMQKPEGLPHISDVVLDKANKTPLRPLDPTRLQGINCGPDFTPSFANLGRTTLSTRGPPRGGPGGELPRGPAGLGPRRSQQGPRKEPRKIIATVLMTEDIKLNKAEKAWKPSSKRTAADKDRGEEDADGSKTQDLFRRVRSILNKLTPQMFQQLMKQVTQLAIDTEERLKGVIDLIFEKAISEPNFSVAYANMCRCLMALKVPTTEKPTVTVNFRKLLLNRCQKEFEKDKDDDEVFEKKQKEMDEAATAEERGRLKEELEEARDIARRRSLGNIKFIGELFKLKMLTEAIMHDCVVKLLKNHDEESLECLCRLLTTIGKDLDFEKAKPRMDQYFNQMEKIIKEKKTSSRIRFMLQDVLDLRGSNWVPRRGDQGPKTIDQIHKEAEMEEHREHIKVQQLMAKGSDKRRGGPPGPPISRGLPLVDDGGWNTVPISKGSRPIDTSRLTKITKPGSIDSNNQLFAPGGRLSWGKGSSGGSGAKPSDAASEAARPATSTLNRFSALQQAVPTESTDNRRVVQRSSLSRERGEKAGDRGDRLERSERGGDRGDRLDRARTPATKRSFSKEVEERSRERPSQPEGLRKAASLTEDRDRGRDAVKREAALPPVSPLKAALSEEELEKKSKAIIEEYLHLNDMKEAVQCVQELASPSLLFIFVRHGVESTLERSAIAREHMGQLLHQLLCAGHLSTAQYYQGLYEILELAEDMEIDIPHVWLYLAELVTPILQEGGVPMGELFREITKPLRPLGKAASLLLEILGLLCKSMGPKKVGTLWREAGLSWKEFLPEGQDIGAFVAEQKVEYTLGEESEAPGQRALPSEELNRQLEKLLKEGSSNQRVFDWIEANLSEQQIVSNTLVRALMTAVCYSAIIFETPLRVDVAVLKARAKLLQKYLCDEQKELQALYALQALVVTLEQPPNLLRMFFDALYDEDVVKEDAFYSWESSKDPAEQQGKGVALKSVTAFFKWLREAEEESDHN
PERK inh = blocks human PERK kinase; Q9NZJ5; CHO PERK-DD fusion, SEAP luminescence translation reporter; inhibition, % at 5.6 µM; hit rate 0.17% among 220,000;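 active = inhibition above the mean inhibition of all tested compounds plus 3 SD, set separately per screening campaign, cut at about 2.9% in these data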;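 note: PERK kinase domain activated by AP20187 dimerizer at 100 nM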
MLLE-PAM2 inh = blocks PAM2 peptide binding to the PABP1 MLLE domain | P11940 | GST-MLLE / FITC-PAM2 fluorescence polarization | inhibition, % at 20 µM | hit rate 0.36% among 360,000 | AID 588489; in the data active = inhibition above about 35%, passing the limit was not always enough
Of the large screens only hits and unclear results are named; the others gave an inactive call; [ ] = remark or other dose. Only some compounds are listed: those with a hit (about 1.6% of all), similar ones and a draw of the others. Unless noted, the rule behind the calls is not given here.

O=C(O)c1ccccc1C(=O)Nc1ccc(-n2nc(C(F)(F)F)cc2C(F)(F)F)cc1	none
COc1ccc(C(=O)CNc2cccc(F)c2)cc1	none (no result: eIF4E 4G PPI, PERK inh)
CC(C)COC(=O)C(C#N)c1nc2ccccc2nc1N1CCN(Cc2ccccc2)CC1 (centres undefined)	PABP polyA inh active, eIF4H inh 44
Cc1cc(C(F)(F)F)nc(SCC(=O)NC2=NC(=O)C(C)S2)n1 (centres undefined)	MLLE-PAM2 inh 44
CCN(CC)C(=O)CSC(Nc1ccc(F)cc1)=C(C#N)C#N	none
C[C@H]1CN([C@@H](C)CO)C(=O)CCCn2nncc2CO[C@H]1CN(C)C(=O)Nc1ccc2c(c1)OCO2	none (no result: PABP polyA inh, eIF4H inh, eIF4E 4G PPI, PERK inh)
CCOC(=O)c1c(-c2ccccc2)csc1NC(=O)/C(C#N)=C/c1ccc(O)c(OC)c1	PABP polyA inh active, eIF4H inh inconclusive
O=C(O)c1cc(O)ccc1N=Nc1ccccc1	none
O=C(Nc1ccncc1)c1cccc(S(=O)(=O)N2CCCC2)c1	none (no result: eIF4E 4G PPI, PERK inh)
CCN(CC)C(=O)CSC(=Nc1ccccc1F)NC#N	PABP polyA inh active, eIF4H inh 46
Cc1ccc(Cn2c(=N)c(C(=O)NCc3ccco3)cc3c(=O)n4ccccc4nc32)cc1	PABP polyA inh active, eIF4H inh 75
O=C(O)CCNc1ccc2c(c1)OCCO2	PABP polyA inh active, eIF4H inh 83
COc1ccc(S(=O)(=O)NCC2CCC(C(=O)NCCC(C)C)CC2)cc1 (centres undefined)	none
CCOC(=O)Cn1c(=O)oc2cc(S(=O)(=O)NCc3cccs3)ccc21	eIF4E 4G PPI 54.0[fluorescence artefact?]
Cc1cc(C)cc(NC(=S)NC(=O)Cc2ccccc2)c1	none (no result: PABP polyA inh, eIF4H inh, eIF4E 4G PPI, PERK inh)
Cc1cc(C)cc(NC(=O)C(=S)NCc2ccccc2)c1	PERK inh 2.9
COc1cc(C(=O)NC(=S)Nc2ccc(NC(=O)c3ccco3)cc2)cc(OC)c1OC	MLLE-PAM2 inh 36
CC(=O)[C@H]1[C@@H]2C(=O)N(c3cccc(Cl)c3)C(=O)[C@@H]2[C@H]2c3ccccc3C=CN21	PABP polyA inh active
Nc1cc2nc[nH]c2cc1N	eIF4H inh inconclusive, eIF4E 4G PPI 35.7
N#C/C(=C\c1ccc(OC(=O)c2ccc(Cl)s2)cc1)c1nc2ccccc2[nH]1	PABP polyA inh active, eIF4H inh 51
COc1ccc(N2CCN(C(=O)Cc3ccc(OC)c(OC)c3)CC2)cc1	none (no result: eIF4E 4G PPI, PERK inh)
FC(F)(F)c1ccc2c(c1)C1C=CCC1C(c1ccncc1)N2 (centres undefined)	none
COc1cc(C(=S)N2CCOCC2)cc(OC)c1OS(=O)(=O)c1ccc(NC(C)=O)cc1	none
O=C(Nc1ccccc1F)C1CCN(C(=O)NCc2ccccc2)CC1	none (no result: eIF4E 4G PPI, PERK inh)
Cc1n[nH]c(=O)c2c(NC(=O)CSc3c(Cl)cccc3Cl)oc(C)c12	MLLE-PAM2 inh 43.1 (no result: PABP polyA inh, eIF4H inh, eIF4E 4G PPI, PERK inh)
COc1ccc(C(CNC(=O)C(CC(C)C)NS(=O)(=O)c2ccc(C)cc2)N2CCOCC2)cc1 (centres undefined)	none (no result: PABP polyA inh, eIF4H inh, eIF4E 4G PPI, PERK inh)
COc1ccc(-c2nc(C)ncc2-c2csc(C)n2)c(O)c1	PABP polyA inh active, eIF4H inh 73.0
CC1(OC(=O)CCc2ccccc2)C(=O)C=C2C=C(c3ccc(C#N)cc3)N(C3CC3)C=C2C1=O (centres undefined)	PABP polyA inh active (no result: PERK inh)
CC(/C=C1\SC(=S)N(CCC(=O)Nc2ccccc2O)C1=O)=C\c1ccccc1	PABP polyA inh active (no result: eIF4E 4G PPI, PERK inh)
O=C1C=CC(=Nc2ccc(F)cc2)O1	MLLE-PAM2 inh 40 (no result: PABP polyA inh, eIF4H inh, eIF4E 4G PPI, PERK inh)
CN1c2cccc3cccc(c23)N(C)C1(C)C	PABP polyA inh active, eIF4H inh 73
O=[N+]([O-])c1ccc(-[n+]2ccc3ccccc3c2)c([N+](=O)[O-])c1	none (no result: PABP polyA inh, eIF4H inh, eIF4E 4G PPI, PERK inh)
